PubChem BioAssay AID488794 (Sanford-Burnham Center for Chemical Genomics, 2010)
Hit rate of the full screen: of about 1,000 compounds, about 550 (55%) were called active. So high a share suggests a set chosen from earlier hits. The list is a sample of the results. Unmarked numbers belong to inactive results. Rule as the data show it: active = inhibition above about 50%; inactive = the rest.

Assay: NALP3 inhibitors in yeast, repeat test, confirmation, luminescence, single concentration, retest (AID 488794)
Settings: yeast expressing human NALP3, luminescence read-out; at 10 µM; active compounds read high

Structure (SMILES)	inhibition
O=C(Oc1c(-c2ccco2)oc2ccccc2c1=O)c1cccnc1	68.5% (active)
O=C(CSc1ncnc2c1oc1ccccc12)NC1CCCC1	25.1%
COc1ccccc1OCc1nc2ccccc2s1	43.2%
CC(C)n1c(COc2ccccc2)nc2ccccc21	47.7%
C[C@@H]1C[C@@H]2O[C@H]2/C=C\C=C\C(=O)Cc2c(Cl)c(O)cc(O)c2C(=O)O1	66.2% (active)
CCCN(CC1CC1)C(=S)NC(=O)c1ccccc1Br	38.8%
O=C(CC(O)(C(F)(F)F)C(F)(F)F)Nc1ccc(Cl)c(Cl)c1	99.8% (active)
O=C(Nc1ccccc1Cl)/C(Cl)=C(\Cl)S(=O)c1ccccc1 (stereo unspecified)	74.7% (active)
O=C(Nc1ccc2oc(-c3ccccc3F)nc2c1)c1ccco1	71.3% (active)
CC(C)C(=O)N1CCN(CCN=CC2=C(O)CC(c3ccco3)CC2=O)CC1 (stereo unspecified)	62.1% (active)
Cn1c(=NC(=O)c2ccco2)sc2cccc(F)c21	34.1%
CCc1cc(C(=O)Nc2nnc(C3CC3)s2)sc1C	40.9%
CN=C1C=C/C(=N/N=c2\ccn(O)cc2C)C=C1C	57.2% (active)
O=C(Nc1ccc(Oc2ccccc2)cc1)c1ccco1	35.9%
Cc1cc(C(=O)COc2ccc(Br)cc2F)c(C)n1C1CC1	49.4%
Oc1c(Cl)cc(Cl)c(Cl)c1Cc1c(O)c(Cl)cc(Cl)c1Cl	98.5% (active)
O=C(CSc1ccc(-c2ccc(-n3cccn3)cc2)nn1)Nc1ccc([N+](=O)[O-])cc1	18.1%
Oc1ccc(Br)cc1/C=N/Nc1ccccn1	43.2%
Nc1c(-c2cccc(Cl)c2)cnn1-c1cccc([N+](=O)[O-])c1	52.1% (active)
CCSc1nc2sc3c(c2c(=O)n1-c1ccc(C)cc1)CCN(C)C3	44.3%
O=C(COc1ccccc1F)Nc1nc(-c2ccccn2)cs1	37.1%
Cc1ccc2cccc(S(=O)(=O)N3CCN(c4ccccc4F)CC3)c2n1	47.8%
Cc1c(C(=O)N2CCCc3ccccc32)oc2ccccc12	47.9%
O=C1CSC(=S)N1c1ccc(O)cc1	59.4% (active)
CCCNc1ncnc2sc(C)c(C)c12	36.4%
Cc1cccc(NC(=S)NC(=O)c2ccc(Br)o2)c1	65.7% (active)

Structure (SMILES)	inhibition
O=C(NCc1ccc2c(c1)OCO2)c1c(O)nc2sccn2c1=O	38.4%
N#Cc1nc(Cc2ccccc2)oc1NCCc1ccccc1	36.6%
Cc1ccc(-c2nn(C(C)(C)C)c3ncnc(N)c23)cc1	63.2% (active)
CCc1noc(C)c1C(=O)Nc1nc2ccc(OC)cc2s1	55.5% (active)
O=[N+]([O-])c1c(NCCO)cc(Sc2nc3ccccc3s2)c2nonc12	48%
Fc1ccccc1-c1cc2cc3c(cc2cn1)OCO3	39%
CC1(C)CCSC(/C=C/c2ccccc2)=N1	79.8% (active)
Cc1cc(C)nc(NC(=O)Nc2ccccc2C(F)(F)F)n1	34.8%
CC(=O)[C@@]12O[C@@H]1C[C@H]1[C@@H]3CC[C@H]4C[C@@H](O)CC[C@]4(C)[C@H]3CC[C@@]12C	38.2%
Cc1ccc(CSc2nsc(C)c2C#N)cc1	48.2%
Cc1ccc(O)c(NC(=O)c2cc(-c3ccco3)on2)c1	63.7% (active)
Cc1ccc(OCc2nc3ccccc3n2C)cc1	57.2% (active)
CC(=NCc1ccc2c(c1)OCO2)C1=C(O)c2ccccc2C1=O	63.9% (active)
CCOC(=O)c1c(C)[nH]c(C(=O)COc2ccc3c(c2)OCO3)c1C	54.5% (active)
CCN(CC)c1ccc(/C=N/Nc2nc(C)cc(C)n2)c(O)c1	63% (active)
O=[N+]([O-])c1cccc(/C=N/Nc2ncc(Br)cn2)c1	33.4%
COc1ccccc1C(=O)Nc1ccc(NC(=O)c2ccco2)c(C)c1	32.3%
Cc1cc(C)c(/C=C2\C(=O)Nc3ccccc32)[nH]1	36.6%
Cc1ccc(OCc2nc(C#N)c(N3CCCC3)o2)cc1	53.5% (active)
Cn1c(=O)c(C(=O)Nc2ncccn2)c(O)c2ccccc21	60.2% (active)
Cc1ccnc(Nc2nc3ccccc3s2)n1	27.6%
CC(C)Sc1ncnc2c1cnn2-c1ccccc1	46.2%
CN(C)c1ccnc2sc(C(=O)c3ccccc3)c(N)c12	53.6% (active)
COc1cc(N2C(=O)CSC2=S)cc(OC)c1OC	35.6%
O=[N+]([O-])/C=C/c1ccc2c(ccn2Cc2ccccc2)c1	96.3% (active)
